The full ranking holds about 18,000 sequences; the median of “TetR repression strength (sort-seq, GFP reporter)” is about 0.23, and the highest 2% start at about 0.68. The sample holds the highest values, similar sequences and a random draw of the others, so the mix is not that of the screen.

Consider 103 sequences from a collection of fitness landscapes (doi:10.1038/s41467-024-54723-y).

The assay deals with TetR (class B, Tn10) (UniProt P04483). Put plainly: TetR repression strength (sort-seq, GFP reporter) (relative to tetO2 = 1); higher = stronger repression. As to conditions: E. coli. An outline of the steps: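 Repression strength was calculated by subtracting the read-weighted mean bin from the top bin index plus one and dividing by the unaltered operator's value. The plasmid library was low-copy in E. coli SIG10-MAX, with eight randomized operator positions between a constitutive promoter and sfGFP and constitutive TetR. Cultures grew 5 h at 37 °C in LB containing 50 µg/mL chloramphenicol before 10^6 cells were sorted by FACS into 13 fluorescence bins, each sequenced on Illumina. Three independent transformations were averaged for members having ≥30 reads in all replicates and a CV ≤0.5.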
TetR (class B, Tn10), sequence (P04483 whole entry): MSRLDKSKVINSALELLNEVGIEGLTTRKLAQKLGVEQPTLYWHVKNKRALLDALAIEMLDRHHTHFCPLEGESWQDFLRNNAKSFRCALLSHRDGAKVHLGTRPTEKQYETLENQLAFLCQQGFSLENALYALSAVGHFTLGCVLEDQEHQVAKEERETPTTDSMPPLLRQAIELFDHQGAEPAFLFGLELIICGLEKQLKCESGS
TCCCTATCAGTGAACGAGA displayed a TetR repression strength of 0.862.

For the sequence TCCCGAGCAGTAACTGAGA, the TetR repression strength came out at 0.149.

The sequence TCCCATCCAGTGATAGAGA came in with a TetR repression strength of 0.626.

Take TCCCGATCAGTAGACGAGA: the TetR repression strength was 0.237.

In the case of TCCCCGAGAGTGCCAGAGA, the TetR repression strength came out at 0.411.

With TCCCGGCTAGTGTGGGAGA, the TetR repression strength was 0.221.

TCCCAACGAGTCAACGAGA registered a TetR repression strength of 0.366.

As to TCCCGCTGAGTTACGGAGA, the TetR repression strength amounted to 0.652.

On to TCCCTGCTAGTGGCAGAGA, for which the TetR repression strength amounted to 0.119.

For the sequence TCCCTGGGAGTTAGAGAGA, the TetR repression strength was 0.832.

Regarding TCCCATTGAGTTCGAGAGA, the TetR repression strength worked out at 0.29.

In turn, TCCCTGATAGTGCTCGAGA showed a TetR repression strength of 0.215.

Take TCCCAGGCAGTGCTTGAGA: the TetR repression strength amounted to 0.113.

Take TCCCTACCAGTGCAAGAGA: the TetR repression strength was 0.199.

For TCCCATTGAGTGCACGAGA, the TetR repression strength turned out to be 0.443.

As for TCCCCAGGAGTGGTAGAGA, the TetR repression strength is 0.189.

On to TCCCTTTGAGTGATTGAGA, for which the TetR repression strength was 0.263.

In turn, TCCCCCCAAGTTGATGAGA had a TetR repression strength of 0.369.

TCCCTTCAAGTGCCGGAGA: the TetR repression strength turned out to be 1.13.

TCCCAAAGAGTGGGGGAGA came in with a TetR repression strength of 0.217.

Sequence TCCCGCCGAGTGGACGAGA showed a TetR repression strength of 0.514.

TCCCATACAGTTGGAGAGA displayed a TetR repression strength of 0.37.

Sequence TCCCTAGAAGTTGCGGAGA had a TetR repression strength of 1.2.

Sequence TCCCTATCAGTGCCGGAGA yielded a TetR repression strength of 1.06.

TCCCTAACAGTTACAGAGA had a TetR repression strength of 0.203.

Sequence TCCCTTATAGTGTAGGAGA came in with a TetR repression strength of 0.0398.

For TCCCGAGAAGTGATAGAGA, the TetR repression strength amounted to 0.425.

TCCCTATGAGTGACCGAGA: the TetR repression strength was 0.604.

Turning to TCCCCCTGAGTAGGCGAGA, the TetR repression strength worked out at 0.179.

In turn, TCCCCTCCAGTGGGGGAGA returned a TetR repression strength of 0.225.

TCCCCCACAGTGGATGAGA returned a TetR repression strength of 0.294.

TCCCTGTAAGTCGTGGAGA had a TetR repression strength of 0.309.

The sequence TCCCTGTCAGTGAGCGAGA had a TetR repression strength of 0.341.

For TCCCGAGTAGTCCTCGAGA, the TetR repression strength was found to be 0.207.

For the sequence TCCCATAGAGTACTGGAGA, the TetR repression strength is 0.169.

As to TCCCCACAAGTATCAGAGA, the TetR repression strength amounted to 0.752.

TCCCTCTAAGTTATAGAGA displayed a TetR repression strength of 0.703.

Regarding TCCCTGATAGTCGAAGAGA, the TetR repression strength came to 1.14.

Regarding TCCCTTACAGTCCACGAGA, the TetR repression strength is 0.808.

As to TCCCTTCGAGTTCTCGAGA, the TetR repression strength stood at 0.207.

The sequence TCCCGCAAAGTCAGGGAGA came in with a TetR repression strength of 0.273.

TCCCTACCAGTGGAAGAGA displayed a TetR repression strength of 1.24.

As for TCCCGTCGAGTAAAGGAGA, the TetR repression strength worked out at 0.22.

For the sequence TCCCTCGGAGTGTGCGAGA, the TetR repression strength was 0.09.

In turn, TCCCGTAAAGTTCCGGAGA returned a TetR repression strength of 0.38.

Regarding TCCCAGTAAGTCCGGGAGA, the TetR repression strength is 0.157.

On to TCCCTGTGAGTTTGGGAGA, for which the TetR repression strength stood at 0.424.

In turn, TCCCGGACAGTAACGGAGA gave a TetR repression strength of 0.312.

TCCCTTCCAGTTCACGAGA came in with a TetR repression strength of 0.325.

On to TCCCGTTTAGTGTTAGAGA, for which the TetR repression strength came to 0.222.

Take TCCCTTCTAGTTGGCGAGA: the TetR repression strength is 0.281.

In the case of TCCCATTAAGTGAGAGAGA, the TetR repression strength worked out at 0.478.

In turn, TCCCAACCAGTCCCGGAGA came in with a TetR repression strength of 0.12.

With TCCCCGCCAGTTGGCGAGA, the TetR repression strength was 0.16.

TCCCGGTAAGTGGCTGAGA yielded a TetR repression strength of 1.11.

The sequence TCCCAGGTAGTCGGCGAGA gave a TetR repression strength of 0.113.

For TCCCTATAAGTGAGTGAGA, the TetR repression strength is 0.693.

TCCCGGACAGTCGACGAGA had a TetR repression strength of 0.0556.

In turn, TCCCTCATAGTGGGCGAGA registered a TetR repression strength of 0.213.

The sequence TCCCCAGTAGTGGGGGAGA yielded a TetR repression strength of 0.14.

In turn, TCCCTCAGAGTGGACGAGA returned a TetR repression strength of 0.314.

Regarding TCCCTTTGAGTTTTTGAGA, the TetR repression strength was found to be 0.506.

TCCCAGTCAGTTGAAGAGA showed a TetR repression strength of 0.858.

On to TCCCCAGCAGTGAGTGAGA, for which the TetR repression strength is 0.167.

As for TCCCTTTAAGTAATAGAGA, the TetR repression strength stood at 0.44.

Sequence TCCCTGTTAGTTGTCGAGA came in with a TetR repression strength of 0.341.

The sequence TCCCGTTCAGTGACAGAGA had a TetR repression strength of 0.504.

Regarding TCCCTTCCAGTTCTGGAGA, the TetR repression strength was 1.04.

TCCCCAGCAGTTTAGGAGA: the TetR repression strength came to 0.207.

TCCCATACAGTGAGTGAGA registered a TetR repression strength of 0.176.

In turn, TCCCAGATAGTCGCGGAGA yielded a TetR repression strength of 0.108.

In turn, TCCCTTCAAGTGCTCGAGA gave a TetR repression strength of 0.24.

Consider TCCCGCGCAGTGTAAGAGA, for which the TetR repression strength was 0.222.

The sequence TCCCACTAAGTTATAGAGA had a TetR repression strength of 0.672.

The sequence TCCCCAGTAGTCCCTGAGA gave a TetR repression strength of 0.945.

As to TCCCCCTCAGTTTGCGAGA, the TetR repression strength came to 0.518.

With TCCCGTGTAGTTGGAGAGA, the TetR repression strength came to 0.191.

In turn, TCCCGTCGAGTTAAGGAGA showed a TetR repression strength of 0.815.

As for TCCCGTGGAGTGGCCGAGA, the TetR repression strength was 0.159.

TCCCACTTAGTTGGGGAGA returned a TetR repression strength of 0.201.

In turn, TCCCCAGTAGTGTAAGAGA returned a TetR repression strength of 0.139.

Turning to TCCCTGAGAGTTCGCGAGA, the TetR repression strength worked out at 0.0305.

On to TCCCGCGTAGTCCGCGAGA, for which the TetR repression strength came to 0.172.

Regarding TCCCCCCGAGTACGTGAGA, the TetR repression strength came out at 0.839.

On to TCCCTCCTAGTCTCCGAGA, for which the TetR repression strength is 0.394.

TCCCTAAGAGTGGGCGAGA came in with a TetR repression strength of 0.157.

For TCCCATTAAGTGCATGAGA, the TetR repression strength amounted to 0.106.

The sequence TCCCGGGGAGTGCAGGAGA showed a TetR repression strength of 0.176.

Take TCCCTAACAGTGAGTGAGA: the TetR repression strength stood at 0.514.

In the case of TCCCTTGAAGTGGGTGAGA, the TetR repression strength worked out at 0.165.

On to TCCCGAAGAGTTGTTGAGA, for which the TetR repression strength was found to be 0.233.

With TCCCGGGCAGTCCTCGAGA, the TetR repression strength was 0.909.

The sequence TCCCTCTAAGTTAGTGAGA gave a TetR repression strength of 0.241.

In turn, TCCCGGTGAGTGGACGAGA came in with a TetR repression strength of 0.496.

As to TCCCTTTCAGTAGAGGAGA, the TetR repression strength came to 1.01.

Consider TCCCGTTGAGTGTATGAGA, for which the TetR repression strength was determined as 0.181.

Regarding TCCCCACTAGTGGCGGAGA, the TetR repression strength was determined as 0.514.

In the case of TCCCGTGCAGTAAACGAGA, the TetR repression strength turned out to be 0.326.

TCCCGGAGAGTCGTTGAGA yielded a TetR repression strength of 0.118.

TCCCAGGGAGTAGCGGAGA yielded a TetR repression strength of 0.159.

In turn, TCCCAGTGAGTTGGAGAGA had a TetR repression strength of 0.303.

For TCCCTACAAGTGCCGGAGA, the TetR repression strength worked out at 0.202.

TCCCCAAGAGTCGACGAGA gave a TetR repression strength of 0.264.
